# Assays:
# Experiment in all cases: yeast three-hybrid, YBZ-1, SC-Leu-His + 0.5 mM 3-AT, 4 days
# Settings in all cases: tags: N-Gal4 AD-HA kept; label: inside an RPR1-promoter hybrid RNA with tandem MS2 sites; ssRNA
# PUM1 PUF domain R4-FGR = PUM1 PUF domain R4-FGR (Homo sapiens, UniProt Q14671 828-1176, N971F;H972G;Q975R)
# In short: (§1)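 A centromeric plasmid in strain YBZ-1 co-expressed Pumilio-1 PUF domain libraries, randomized at the three base-contacting residues of each repeat, with matching RNA elements; the strain carries a LexA–MS2 coat fusion and a HIS3 reporter. After four days on SC-Leu (input) or SC-Leu-His + 0.5 mM 3-AT (selection), the repeat regions were PCR-amplified and Illumina-sequenced. The interaction score is the log change in variant frequency from input to selection, using log2 and a pseudocount of 1 where absent.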
# PUM1 PUF domain R4-SPM = PUM1 PUF domain R4-SPM (Homo sapiens, UniProt Q14671 828-1176, N971S;H972P;Q975M)
# In short: as §1
# PUM1 PUF domain R4-CNS = PUM1 PUF domain R4-CNS (Homo sapiens, UniProt Q14671 828-1176, N971C;H972N;Q975S)
# In short: as §1
# PUM1 PUF domain R3-LWS = PUM1 PUF domain R3-LWS (Homo sapiens, UniProt Q14671 828-1176, C935L;R936W;Q939S)
# In short: as §1
# PUM1 PUF domain R1-LRR = PUM1 PUF domain R1-LRR (Homo sapiens, UniProt Q14671 828-1176, S863L;Q867R)
# In short: as §1
# PUM1 PUF domain R8-KRW = PUM1 PUF domain R8-KRW (Homo sapiens, UniProt Q14671 828-1176, N1122K;Y1123R;Q1126W)
# In short: as §1
# PUM1 PUF domain R2-LYL = PUM1 PUF domain R2-LYL (Homo sapiens, UniProt Q14671 828-1176, N899L;Q903L)
# In short: as §1
# PUM1 PUF domain R7-RVC = PUM1 PUF domain R7-RVC (Homo sapiens, UniProt Q14671 828-1176, S1079R;N1080V;E1083C)
# In short: as §1
# PUM1 PUF domain R7-GRL = PUM1 PUF domain R7-GRL (Homo sapiens, UniProt Q14671 828-1176, S1079G;N1080R;E1083L)
# In short: as §1
# PUM1 PUF domain R5-NKR = PUM1 PUF domain R5-NKR (Homo sapiens, UniProt Q14671 828-1176, C1007N;R1008K;Q1011R)
# In short: as §1
# PUM1 PUF domain R5-RRW = PUM1 PUF domain R5-RRW (Homo sapiens, UniProt Q14671 828-1176, C1007R;Q1011W)
# In short: as §1
# PUM1 PUF domain R1-SVR = PUM1 PUF domain R1-SVR (Homo sapiens, UniProt Q14671 828-1176, R864V;Q867R)
# In short: as §1
# PUM1 PUF domain R4-GFW = PUM1 PUF domain R4-GFW (Homo sapiens, UniProt Q14671 828-1176, N971G;H972F;Q975W)
# In short: as §1
# PUM1 PUF domain R5-QLS = PUM1 PUF domain R5-QLS (Homo sapiens, UniProt Q14671 828-1176, C1007Q;R1008L;Q1011S)
# In short: as §1
# PUM1 PUF domain R4-RMT = PUM1 PUF domain R4-RMT (Homo sapiens, UniProt Q14671 828-1176, N971R;H972M;Q975T)
# In short: as §1
# PUM1 PUF domain R6-RWC = biological target: T1, PUM1 PUF domain R6-RWC (Homo sapiens, UniProt Q14671 828-1176, N1043R;Y1044W;Q1047C)
# T1 sequence: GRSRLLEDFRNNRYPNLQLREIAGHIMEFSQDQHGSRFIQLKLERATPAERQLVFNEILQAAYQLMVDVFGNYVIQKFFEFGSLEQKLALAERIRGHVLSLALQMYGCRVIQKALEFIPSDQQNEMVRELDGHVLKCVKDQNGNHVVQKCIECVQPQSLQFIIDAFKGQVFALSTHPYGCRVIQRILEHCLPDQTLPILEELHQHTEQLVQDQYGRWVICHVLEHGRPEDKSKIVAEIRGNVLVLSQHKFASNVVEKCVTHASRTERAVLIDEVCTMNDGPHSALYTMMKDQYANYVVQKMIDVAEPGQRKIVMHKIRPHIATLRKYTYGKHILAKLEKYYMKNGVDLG
# In short: as §1
# PUM1 PUF domain R4-RMA = PUM1 PUF domain R4-RMA (Homo sapiens, UniProt Q14671 828-1176, N971R;H972M;Q975A)
# In short: as §1
# PUM1 PUF domain R5-KNA = PUM1 PUF domain R5-KNA (Homo sapiens, UniProt Q14671 828-1176, C1007K;R1008N;Q1011A)
# In short: as §1
# PUM1 PUF domain R3-RPH = PUM1 PUF domain R3-RPH (Homo sapiens, UniProt Q14671 828-1176, C935R;R936P;Q939H)
# In short: as §1
# PUM1 PUF domain R3-RVT = PUM1 PUF domain R3-RVT (Homo sapiens, UniProt Q14671 828-1176, C935R;R936V;Q939T)
# In short: as §1
# Chain of PUM1 PUF domain R4-CNS (Q14671 828-1176 N971C/H972N/Q975S): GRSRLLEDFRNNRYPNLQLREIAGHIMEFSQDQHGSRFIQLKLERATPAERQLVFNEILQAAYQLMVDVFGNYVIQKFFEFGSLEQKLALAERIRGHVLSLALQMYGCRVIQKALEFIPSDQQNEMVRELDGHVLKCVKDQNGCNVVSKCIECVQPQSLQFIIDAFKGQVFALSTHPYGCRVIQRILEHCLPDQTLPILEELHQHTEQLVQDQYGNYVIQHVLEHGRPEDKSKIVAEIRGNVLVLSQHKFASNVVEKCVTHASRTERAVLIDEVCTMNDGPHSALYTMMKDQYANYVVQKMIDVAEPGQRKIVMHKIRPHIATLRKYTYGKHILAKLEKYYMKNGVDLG
# Chain of PUM1 PUF domain R5-RRW (Q14671 828-1176 C1007R/Q1011W): as the sequence (Q14671 828-1176 N971C/H972N/Q975S) above, with C144N, N145H, S148Q, C180R, Q184W counted along it
# Chain of PUM1 PUF domain R8-KRW (Q14671 828-1176 N1122K/Y1123R/Q1126W): as the sequence (Q14671 828-1176 N971C/H972N/Q975S) above, with C144N, N145H, S148Q, N295K, Y296R, Q299W counted along it
# Chain of PUM1 PUF domain R7-RVC (Q14671 828-1176 S1079R/N1080V/E1083C): as the sequence (Q14671 828-1176 N971C/H972N/Q975S) above, with C144N, N145H, S148Q, S252R, N253V, E256C counted along it
# Chain of PUM1 PUF domain R7-GRL (Q14671 828-1176 S1079G/N1080R/E1083L): as the sequence (Q14671 828-1176 N971C/H972N/Q975S) above, with C144N, N145H, S148Q, S252G, N253R, E256L counted along it
# Chain of PUM1 PUF domain R5-NKR (Q14671 828-1176 C1007N/R1008K/Q1011R): as the sequence (Q14671 828-1176 N971C/H972N/Q975S) above, with C144N, N145H, S148Q, C180N, R181K, Q184R counted along it
# Chain of PUM1 PUF domain R3-RPH (Q14671 828-1176 C935R/R936P/Q939H): as the sequence (Q14671 828-1176 N971C/H972N/Q975S) above, with C108R, R109P, Q112H, C144N, N145H, S148Q counted along it
# Chain of PUM1 PUF domain R3-RVT (Q14671 828-1176 C935R/R936V/Q939T): as the sequence (Q14671 828-1176 N971C/H972N/Q975S) above, with C108R, R109V, Q112T, C144N, N145H, S148Q counted along it
# Chain of PUM1 PUF domain R4-RMA (Q14671 828-1176 N971R/H972M/Q975A): as the sequence (Q14671 828-1176 N971C/H972N/Q975S) above, with C144R, N145M, S148A counted along it
# Chain of PUM1 PUF domain R5-KNA (Q14671 828-1176 C1007K/R1008N/Q1011A): as the sequence (Q14671 828-1176 N971C/H972N/Q975S) above, with C144N, N145H, S148Q, C180K, R181N, Q184A counted along it
# Chain of PUM1 PUF domain R2-LYL (Q14671 828-1176 N899L/Q903L): as the sequence (Q14671 828-1176 N971C/H972N/Q975S) above, with N72L, Q76L, C144N, N145H, S148Q counted along it
sequence,measurement,setting,value
GGCUAGAACUAGUGGAUCCCCCGGCGCCCGGCGGCUCGAGCCCGGGUAAGUGUACAUAGUCUGCAUGCCGCCGGGCGCCAUGCCUGCAGGUCGACUCUAGAAAACAUG,binding signal,PUM1 PUF domain R4-FGR,2.88 log2 enrichment (interaction score)
same,binding signal,PUM1 PUF domain R4-SPM,0.15 log2 enrichment (interaction score)
same,binding signal,PUM1 PUF domain R4-CNS,2.9 log2 enrichment (interaction score)
GGCUAGAACUAGUGGAUCCCCCGGCGCCCGGCGGCUCGAGCCCGGGUAAGUGUAAGUAGUCUGCAUGCCGCCGGGCGCCAUGCCUGCAGGUCGACUCUAGAAAACAUG,binding signal,PUM1 PUF domain R3-LWS,6.62 log2 enrichment (interaction score)
GGCUAGAACUAGUGGAUCCCCCGGCGCCCGGCGGCUCGAGCCCGGGUAAGUGUAAAUUGUCUGCAUGCCGCCGGGCGCCAUGCCUGCAGGUCGACUCUAGAAAACAUG,binding signal,PUM1 PUF domain R1-LRR,2.97 log2 enrichment (interaction score)
GGCUAGAACUAGUGGAUCCCCCGGCGCCCGGCGGCUCGAGCCCGGGUAAGCGUAAAUAGUCUGCAUGCCGCCGGGCGCCAUGCCUGCAGGUCGACUCUAGAAAACAUG,binding signal,PUM1 PUF domain R8-KRW,3.21 log2 enrichment (interaction score)
GGCUAGAACUAGUGGAUCCCCCGGCGCCCGGCGGCUCGAGCCCGGGUAAGUGUAAAAAGUCUGCAUGCCGCCGGGCGCCAUGCCUGCAGGUCGACUCUAGAAAACAUG,binding signal,PUM1 PUF domain R2-LYL,3.33 log2 enrichment (interaction score)
GGCUAGAACUAGUGGAUCCCCCGGCGCCCGGCGGCUCGAGCCCGGGUAAGUUUAAAUAGUCUGCAUGCCGCCGGGCGCCAUGCCUGCAGGUCGACUCUAGAAAACAUG,binding signal,PUM1 PUF domain R7-RVC,2.88 log2 enrichment (interaction score)
same,binding signal,PUM1 PUF domain R7-GRL,2.75 log2 enrichment (interaction score)
GGCUAGAACUAGUGGAUCCCCCGGCGCCCGGCGGCUCGAGCCCGGGUAAGUGUUAAUAGUCUGCAUGCCGCCGGGCGCCAUGCCUGCAGGUCGACUCUAGAAAACAUG,binding signal,PUM1 PUF domain R5-NKR,5.24 log2 enrichment (interaction score)
same,binding signal,PUM1 PUF domain R5-RRW,3.67 log2 enrichment (interaction score)
GGCUAGAACUAGUGGAUCCCCCGGCGCCCGGCGGCUCGAGCCCGGGUAAGUGUAAAUCGUCUGCAUGCCGCCGGGCGCCAUGCCUGCAGGUCGACUCUAGAAAACAUG,binding signal,PUM1 PUF domain R1-LRR,2.97 log2 enrichment (interaction score)
same,binding signal,PUM1 PUF domain R1-SVR,3.35 log2 enrichment (interaction score)
GGCUAGAACUAGUGGAUCCCCCGGCGCCCGGCGGCUCGAGCCCGGGUAAGUGUAAAUAGUCUGCAUGCCGCCGGGCGCCAUGCCUGCAGGUCGACUCUAGAAAACAUG,binding signal,PUM1 PUF domain R3-LWS,4.31 log2 enrichment (interaction score)
same,binding signal,PUM1 PUF domain R4-GFW,4.78 log2 enrichment (interaction score)
same,binding signal,PUM1 PUF domain R4-SPM,3.49 log2 enrichment (interaction score)
same,binding signal,PUM1 PUF domain R5-QLS,0.83 log2 enrichment (interaction score)
same,binding signal,PUM1 PUF domain R4-RMT,3.47 log2 enrichment (interaction score)
same,binding signal,PUM1 PUF domain R6-RWC,4.89 log2 enrichment (interaction score)
same,binding signal,PUM1 PUF domain R4-RMA,4.05 log2 enrichment (interaction score)
same,binding signal,PUM1 PUF domain R4-CNS,0.73 log2 enrichment (interaction score)
same,binding signal,PUM1 PUF domain R8-KRW,1.73 log2 enrichment (interaction score)
same,binding signal,PUM1 PUF domain R5-RRW,0.79 log2 enrichment (interaction score)
GGCUAGAACUAGUGGAUCCCCCGGCGCCCGGCGGCUCGAGCCCGGGUAAGUGUCAAUAGUCUGCAUGCCGCCGGGCGCCAUGCCUGCAGGUCGACUCUAGAAAACAUG,binding signal,PUM1 PUF domain R5-KNA,2.79 log2 enrichment (interaction score)
same,binding signal,PUM1 PUF domain R5-RRW,3.43 log2 enrichment (interaction score)
GGCUAGAACUAGUGGAUCCCCCGGCGCCCGGCGGCUCGAGCCCGGGUAAGUGUAAUUAGUCUGCAUGCCGCCGGGCGCCAUGCCUGCAGGUCGACUCUAGAAAACAUG,binding signal,PUM1 PUF domain R3-LWS,4.58 log2 enrichment (interaction score)
same,binding signal,PUM1 PUF domain R3-RPH,3.26 log2 enrichment (interaction score)
same,binding signal,PUM1 PUF domain R3-RVT,2.47 log2 enrichment (interaction score)
GGCUAGAACUAGUGGAUCCCCCGGCGCCCGGCGGCUCGAGCCCGGGUAAGUGUGAAUAGUCUGCAUGCCGCCGGGCGCCAUGCCUGCAGGUCGACUCUAGAAAACAUG,binding signal,PUM1 PUF domain R5-QLS,2.16 log2 enrichment (interaction score)
same,binding signal,PUM1 PUF domain R5-RRW,0.3 log2 enrichment (interaction score)
GGCUAGAACUAGUGGAUCCCCCGGCGCCCGGCGGCUCGAGCCCGGGUAAGUGUAUAUAGUCUGCAUGCCGCCGGGCGCCAUGCCUGCAGGUCGACUCUAGAAAACAUG,binding signal,PUM1 PUF domain R4-GFW,4.86 log2 enrichment (interaction score)
same,binding signal,PUM1 PUF domain R4-FGR,2.32 log2 enrichment (interaction score)
same,binding signal,PUM1 PUF domain R4-SPM,3.22 log2 enrichment (interaction score)
same,binding signal,PUM1 PUF domain R4-CNS,3.64 log2 enrichment (interaction score)
